Reference: PubChem BioAssay (Tox21)
Results filed as inconclusive are left out. A call without a number means that no potency is given here. Calls of active or inactive are those of the source. Calls come from the whole dose curve; as a rule, active = well fitted curve in the direction sought with a large enough effect in the repeat runs; inconclusive = weak or mixed curves; inactive = no such curve, though single readings can be large; an effect the other way counts as inactive or inconclusive.

These molecules were tested against Voltage-gated inwardly rectifying potassium channel KCNH2 (Homo sapiens) (UniProt Q12809) (assay: Human Ether-a-go-go-Related Gene (hERG) channel small molecule antagonists: fluorescence cell-based qHTS assay (AID 1671200)). Conditions: hERG-U2OS cells, FluxOR thallium flux fluorescence; series mostly up to 76.8 µM.
Outline: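 Cell line hERG-U2OS; dye FluxOR II, 1 h RT dark; Tl+ stimulus; ex 480/em 540 nm, read each second for 2 min.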
Note: nearly all actives have a fitted effect of over 50% in size.
Potency is the fitted concentration of half-maximal effect.

Chain of Voltage-gated inwardly rectifying potassium channel KCNH2 (Homo sapiens) (Q12809 whole entry, looked up): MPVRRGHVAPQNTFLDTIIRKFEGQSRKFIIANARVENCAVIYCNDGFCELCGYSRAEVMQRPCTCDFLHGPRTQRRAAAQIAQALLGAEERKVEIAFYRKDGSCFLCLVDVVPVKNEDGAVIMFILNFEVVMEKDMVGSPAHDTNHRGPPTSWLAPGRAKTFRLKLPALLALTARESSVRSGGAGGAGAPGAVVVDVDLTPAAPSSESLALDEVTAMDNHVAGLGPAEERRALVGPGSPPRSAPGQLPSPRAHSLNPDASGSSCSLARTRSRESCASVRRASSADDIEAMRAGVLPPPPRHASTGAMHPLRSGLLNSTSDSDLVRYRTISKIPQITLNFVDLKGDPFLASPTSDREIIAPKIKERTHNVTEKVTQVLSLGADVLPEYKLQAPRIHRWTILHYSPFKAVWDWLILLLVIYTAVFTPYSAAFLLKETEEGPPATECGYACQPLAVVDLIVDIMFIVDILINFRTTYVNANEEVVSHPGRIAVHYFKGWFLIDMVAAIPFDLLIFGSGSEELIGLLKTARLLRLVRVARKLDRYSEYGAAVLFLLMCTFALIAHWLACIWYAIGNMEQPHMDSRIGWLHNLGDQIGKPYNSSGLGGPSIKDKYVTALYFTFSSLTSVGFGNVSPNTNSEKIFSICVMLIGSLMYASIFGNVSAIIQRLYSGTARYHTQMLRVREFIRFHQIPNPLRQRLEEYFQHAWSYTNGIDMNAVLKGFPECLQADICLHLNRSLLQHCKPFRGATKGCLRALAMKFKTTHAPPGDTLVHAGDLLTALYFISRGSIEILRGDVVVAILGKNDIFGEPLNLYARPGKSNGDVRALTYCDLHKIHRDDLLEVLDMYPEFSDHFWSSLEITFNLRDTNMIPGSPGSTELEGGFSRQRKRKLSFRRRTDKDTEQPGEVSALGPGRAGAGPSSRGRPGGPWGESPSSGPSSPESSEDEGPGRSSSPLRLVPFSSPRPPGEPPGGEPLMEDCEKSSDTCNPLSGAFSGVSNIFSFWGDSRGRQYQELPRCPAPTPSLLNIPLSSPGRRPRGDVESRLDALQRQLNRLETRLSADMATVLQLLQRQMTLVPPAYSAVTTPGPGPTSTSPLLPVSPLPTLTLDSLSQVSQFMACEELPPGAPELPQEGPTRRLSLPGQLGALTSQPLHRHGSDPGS

Structure (SMILES) | Potency
CCCCP(CCCC)CCCC | inactive
CCCCc1ccc(O)cc1 | inactive
CCN(CC)C(=O)[C@@H]1C=C2c3cccc4[nH]cc(c34)C[C@H]2N(C)C1 | inactive
CC(Oc1ccc(Oc2ncc(C(F)(F)F)cc2Cl)cc1)C(=O)O (centres undefined) | inactive
CCC(C)(C)c1cc(-n2nc3ccccc3n2)c(O)c(C(C)(C)CC)c1 | inactive
CC(Cl)(Cl)[N+](=O)[O-] | inactive
O=c1oc2ccccc2c(O)c1C1CCCc2ccccc21 (centres undefined) | inactive
O=C1OC(CCN2CCCCC2)OC1(c1ccccc1)c1ccccc1 (centres undefined) | 0.848 µM (active)
COc1cc(OC)nc(NC(=O)NS(=O)(=O)c2ncccc2OCC(F)(F)F)n1 | inactive

Each molecule was assayed against Cytochrome P450 3A4 (Homo sapiens) (UniProt P08684) (assay: Cytochrome P450 Family 3 Subfamily A Member 4 (CYP3A4) small molecule antagonists: luciferase reporter qHTS assay (AID 1671201)). Conditions: P450-Glo CYP3A4 enzyme, luciferin luminescence, 1 h; series mostly up to 115 µM.
Outline: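 Room-temperature assay throughout: 10 min compound–enzyme/substrate preincubation, 1 h reaction after NADPH regeneration solution, 20 min detection. Luciferin formed from proluciferin substrate is quantified by luminescence.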

Chain of Cytochrome P450 3A4 (Homo sapiens) (P08684 whole entry, looked up): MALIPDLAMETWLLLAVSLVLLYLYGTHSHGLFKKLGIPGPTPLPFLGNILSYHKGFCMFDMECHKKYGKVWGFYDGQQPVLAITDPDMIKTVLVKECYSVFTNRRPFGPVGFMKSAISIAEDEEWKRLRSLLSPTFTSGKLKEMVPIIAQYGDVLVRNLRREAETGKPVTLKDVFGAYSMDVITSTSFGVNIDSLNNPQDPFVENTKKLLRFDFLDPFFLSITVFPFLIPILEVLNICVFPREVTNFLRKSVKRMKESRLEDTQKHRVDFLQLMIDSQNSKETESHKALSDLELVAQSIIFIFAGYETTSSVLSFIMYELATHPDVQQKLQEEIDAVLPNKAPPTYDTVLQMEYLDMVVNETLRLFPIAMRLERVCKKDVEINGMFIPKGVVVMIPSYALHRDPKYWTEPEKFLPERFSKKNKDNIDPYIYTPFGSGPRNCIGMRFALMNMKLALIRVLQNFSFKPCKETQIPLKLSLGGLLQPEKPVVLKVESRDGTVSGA

Structure (SMILES) | Potency
CC(C)[N+](=O)[O-] | inactive
O=[N+]([O-])c1cccc2cccnc12 | inactive
C[C@@H]1CN(C2CCC(C#N)(c3ccc(F)cc3)CC2)CC[C@]1(C(=O)O)c1ccccc1 (some centres undefined) | inactive
C[C@]1(O)CC[C@H]2[C@@H]3CCC4=CC(=O)CC[C@]4(C)[C@@]3(F)[C@@H](O)C[C@@]21C | inactive
C#CCN1C(=O)COc2cc(F)c(N3C(=O)C4=C(CCCC4)C3=O)cc21 | 35.6 µM (active)
COC(=O)C(C)Oc1ccc(Oc2ccc(Cl)cc2Cl)cc1 (centres undefined) | inactive
O=C1OC(=O)C2C1C1(Cl)C(Cl)=C(Cl)C2(Cl)C1(Cl)Cl (centres undefined) | inactive
CCSC(=O)N(CC)C1CCCCC1 | inactive
CC1=C(C(=O)Nc2ccccc2)S(=O)(=O)CCO1 | inactive
Nc1cc2c3c(c1)C(c1ccccc1)=N[C@@H](NC(=O)c1cccnc1)C(=O)N3CC2 | 11.2 µM (active)
COC(=O)c1ccccc1S(=O)(=O)NC(=O)Nc1nc(C)cc(C)n1 | inactive
N#Cc1c(Cl)cccc1Cl | inactive
CC1=NNC(=O)N(/N=C/c2cccnc2)C1 | inactive
CCCSC(=O)Cl | inactive
OCCSCSCCO | inactive
N#CC(Cl)(Cl)Cl | inactive
CCOP(=S)(OCC)SCSP(=S)(OCC)OCC | 1.26 µM (active)
C(CCOCC1CO1)COCC1CO1 (centres undefined) | inactive
CC(N)=S | inactive
COC(=O)C(c1ccccc1)C1CCCCN1 (centres undefined) | inactive
O=CNC(N1CCN(C(NC=O)C(Cl)(Cl)Cl)CC1)C(Cl)(Cl)Cl (centres undefined) | 7.96 µM (active)
O=[N+]([O-])c1ccc(CBr)cc1 | inactive
CCCCP(CCCC)CCCC | inactive
C=C(C)CN(CC)c1c([N+](=O)[O-])cc(C(F)(F)F)cc1[N+](=O)[O-] | inactive
CCCCc1ccc(O)cc1 | inactive
CCN(CC)C(=O)[C@@H]1C=C2c3cccc4[nH]cc(c34)C[C@H]2N(C)C1 | 82.8 µM (active)
CC(Oc1ccc(Oc2ncc(C(F)(F)F)cc2Cl)cc1)C(=O)O (centres undefined) | inactive
CC(Cl)(Cl)[N+](=O)[O-] | inactive
O=c1oc2ccccc2c(O)c1C1CCCc2ccccc21 (centres undefined) | 31.7 µM (active)
COc1cc(OC)nc(NC(=O)NS(=O)(=O)c2ncccc2OCC(F)(F)F)n1 | inactive
